Test systems include DU-145 prostate; K-562 leukemia; MALME-3M melanoma; MDA-MB-231 breast; RXF 393 renal; SF-268 CNS; SF-295 CNS; SF-539 CNS; UACC-257 melanoma.
What all share (assay): NCI-60 one-dose screen, 48 h (100 = growth as untreated, 0 = no growth, -100 = all killed)
Conditions in all cases: 10 µM

Compounds without any hit were thinned out: in the full panel of roughly 83,000, 20% have a hit.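 For each line, cells grew in 96-well plates with the test compound present at a single concentration for 48 hours.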 Values without a mark were called inactive. Calls of active or inactive are those of the source. The calls were made as follows: active = growth percent below 10; inactive = the rest.

For the molecule `O/N=C/c1ccc(O)cc1O`, the growth in the assay on DU-145 prostate was 112%; in the assay on K-562 leukemia it was 105%; in the assay with MALME-3M melanoma, 109%; with MDA-MB-231 breast it was 105%; in the assay with RXF 393 renal it was 112%; with SF-268 CNS, 105%. The growth with SF-295 CNS was 107%; in the assay on SF-539 CNS, 104%; in the assay on UACC-257 melanoma, 87.7%.
On to `CN1C(=O)CN2CCc3ccccc3C2c2cc(Cl)ccc21` (stereo unspecified), for which the growth in the assay with DU-145 prostate is 119%; with K-562 leukemia it was 92.6%; in the assay on MALME-3M melanoma, 94.3%; in the assay with MDA-MB-231 breast, 93.6%; in the assay on RXF 393 renal it was 93.7%; in the assay with SF-268 CNS, 103%. Further, the growth in the assay with SF-295 CNS is 105%; in the assay with SF-539 CNS it was 89.4%; in the assay on UACC-257 melanoma, 112%.
Consider `CC1(C)N=C(N)N=C(N)N1c1cccc(Br)c1`, for which the growth is 53.4% with DU-145 prostate; 23.2% in the assay on K-562 leukemia; 68.9% in the assay with MALME-3M melanoma; 77.6% in the assay on MDA-MB-231 breast; 66.8% in the assay on RXF 393 renal; 37.2% in the assay on SF-268 CNS. Moreover, the growth in the assay with SF-295 CNS is -8.36% (active); with SF-539 CNS, 16.2%; in the assay with UACC-257 melanoma, 56%.
As to `Nc1ncnc2[nH]ncc12`, the growth with DU-145 prostate was 2.47% (active); in the assay on K-562 leukemia it was 13%; in the assay on MALME-3M melanoma it was 21.3%; in the assay on MDA-MB-231 breast, 5.28% (active); in the assay on RXF 393 renal, 14.9%; in the assay with SF-268 CNS it was 29.9%. Moreover, the growth in the assay with SF-295 CNS is 21%; in the assay with SF-539 CNS, 35.6%; in the assay with UACC-257 melanoma it was 16.3%.
For `CC1CC(O)CC(C)(C)C1` (stereo unspecified), the growth in the assay on DU-145 prostate is 101%; with K-562 leukemia it was 110%; in the assay with MALME-3M melanoma, 97.4%; in the assay with MDA-MB-231 breast it was 105%; with RXF 393 renal, 115%; in the assay with SF-268 CNS, 91.9%. In addition, the growth was 98.7% in the assay with SF-295 CNS, 95.2% in the assay on SF-539 CNS and 97.8% with UACC-257 melanoma.
In the case of `CCOC(=O)C(CCC(C)C)C(=O)OCC`, the growth was 107% in the assay on DU-145 prostate; 103% with K-562 leukemia; 108% in the assay on MALME-3M melanoma; 109% in the assay on MDA-MB-231 breast; 110% in the assay with RXF 393 renal; 92.5% in the assay with SF-268 CNS. Also, the results for the growth in the assay on SF-295 CNS, in the assay with SF-539 CNS and in the assay with UACC-257 melanoma were 102%, 107% and 97.5%, respectively.
For the molecule `Oc1ccccc1O`, the growth in the assay on DU-145 prostate is 106%; with K-562 leukemia, 112%; in the assay on MALME-3M melanoma, 138%; in the assay on MDA-MB-231 breast, 63.9%; with RXF 393 renal, 94.4%; in the assay on SF-268 CNS, 87.2%. The growth in the assay on SF-295 CNS was 136%; in the assay with SF-539 CNS it was 84.1%; in the assay on UACC-257 melanoma it was 87.7%.
Regarding `CC(C)C1CCCCC1O` (stereo unspecified), the growth in the assay on DU-145 prostate was 113%; in the assay on K-562 leukemia it was 164%; in the assay on MALME-3M melanoma, 117%; in the assay on MDA-MB-231 breast, 99.4%; in the assay with RXF 393 renal, 112%; in the assay on SF-268 CNS, 99.5%. Further, the growth was 111% in the assay on SF-295 CNS, 101% in the assay on SF-539 CNS and 101% with UACC-257 melanoma.
As to `O=c1[nH]nc(SC2CCCCC2)c(=O)[nH]1`, the growth with DU-145 prostate is 114%; in the assay on K-562 leukemia, 84.3%; in the assay with MALME-3M melanoma, 95.7%; with MDA-MB-231 breast, 102%; in the assay on RXF 393 renal, 129%; in the assay with SF-268 CNS, 98.8%. Also, the growth in the assay with SF-295 CNS is 118%; with SF-539 CNS, 99%; in the assay on UACC-257 melanoma, 91.2%.
As for `OCc1cccc2ccccc12`, the growth was 108% in the assay on DU-145 prostate; 99.3% with K-562 leukemia; 132% in the assay with MALME-3M melanoma; 112% in the assay on MDA-MB-231 breast; 146% in the assay with RXF 393 renal; 107% in the assay with SF-268 CNS. The growth was 117% in the assay on SF-295 CNS, 95.7% in the assay with SF-539 CNS and 109% in the assay with UACC-257 melanoma.
In the case of `CCC(C)(O)c1ccc(C)cc1` (stereo unspecified), the growth in the assay on DU-145 prostate was 106%; in the assay on K-562 leukemia, 116%; in the assay with MALME-3M melanoma, 119%; with MDA-MB-231 breast it was 107%; in the assay with RXF 393 renal it was 113%; with SF-268 CNS it was 92.9%. Also, the growth with SF-295 CNS is 109%; with SF-539 CNS it was 103%; with UACC-257 melanoma, 105%.
Take `CC(C)OC(=O)c1cc(NC(=S)OC(C)C)ccc1Cl`: the growth with DU-145 prostate is 83.8%; in the assay on K-562 leukemia it was 73.7%; in the assay with MALME-3M melanoma, 67.6%; with MDA-MB-231 breast, 72.7%; in the assay with RXF 393 renal it was 35.8%; in the assay with SF-268 CNS, 92%. In addition, the figures for the growth with SF-295 CNS, with SF-539 CNS and in the assay on UACC-257 melanoma were 83.5%, 89.6% and 78.9%, respectively.
Take `OCC1OC(OC2C(O)C(CO)OC2(CO)OC2OC(CO)C(O)C(O)C2O)C(O)C(O)C1O` (stereo unspecified): the growth with DU-145 prostate was 116%; in the assay with K-562 leukemia, 139%; with MALME-3M melanoma, 138%; in the assay on MDA-MB-231 breast, 99.6%; in the assay with RXF 393 renal, 118%; in the assay with SF-268 CNS, 106%. Also, the figures for the growth in the assay with SF-295 CNS, with SF-539 CNS and with UACC-257 melanoma were 131%, 96.9% and 97.6%, respectively.
Regarding `N/N=C(/Cc1ccccc1)NNC(N)=S`, the growth in the assay on DU-145 prostate was 106%; in the assay with K-562 leukemia it was 103%; in the assay on MALME-3M melanoma, 95.4%; in the assay with MDA-MB-231 breast, 111%; in the assay on RXF 393 renal, 112%; in the assay on SF-268 CNS, 97.4%. The growth was 105% in the assay with SF-295 CNS, 98.5% in the assay on SF-539 CNS and 92.3% in the assay on UACC-257 melanoma.
Regarding `O=C(O)CSCSCC(=O)O`, the growth with DU-145 prostate was 111%; in the assay on K-562 leukemia it was 97.8%; with MALME-3M melanoma, 105%; in the assay on MDA-MB-231 breast, 107%; with RXF 393 renal, 97%; in the assay on SF-268 CNS, 110%. The growth in the assay on SF-295 CNS was 96.6%; with SF-539 CNS, 98.3%.
`CC(=O)OCCC(C)CCC=C(C)C` (stereo unspecified): the growth is 107% in the assay on DU-145 prostate; 98.5% in the assay on K-562 leukemia; 114% in the assay on MALME-3M melanoma; 98.1% in the assay on MDA-MB-231 breast; 116% in the assay with RXF 393 renal; 97.2% in the assay with SF-268 CNS. Further, the growth in the assay on SF-295 CNS is 106%; with SF-539 CNS it was 99.1%; with UACC-257 melanoma, 106%.
In the case of `N#CCCc1ccc(O)cc1`, the growth in the assay on DU-145 prostate was 117%; in the assay with K-562 leukemia it was 100%; with MALME-3M melanoma, 108%; in the assay with MDA-MB-231 breast it was 116%; in the assay with RXF 393 renal, 106%; in the assay on SF-268 CNS it was 110%. Moreover, the growth in the assay with SF-295 CNS was 97.8%; in the assay with SF-539 CNS it was 99.4%.
